# This is a sample that favours compounds with a hit; in the whole collection about 4.1% have one here.
# LMP1 NFkB inh: Epstein-Barr LMP1 NF-kappaB reporter inhibition. LMP1-induced NF-kappaB luciferase reporter cells, luminescence. inhibition, % at 12.5 µM. 0.69% of 350,000 active. AID 504558; in the data active = inhibition above about 41%; inconclusive = no clear call, values can overlap the other calls;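 also: 0% = neutral control wells and 100% = reference inhibitor control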
# Shn3 inh set2: inhibitors of Schnurri-3 3'UTR reporter in osteoblasts. Clone20 osteoblast Shn3 3'UTR firefly luciferase, 24 h. inhibition, % at 12.5 µM. 0.52% of 360,000 active. AID 588674;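 active = mean inhibition of at least 75% with every replicate also reaching 75%; inconclusive = mean inhibition at least 75% but some replicate below; inactive = mean inhibition below 75%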;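 also: 0% = median of neutral control wells and 100% = pilot-screen positive control compound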
# Peg3 prom inh: Peg3 promoter activity inhibition; inhibition, % at 20 µM; 1.7% of 360,000 active; HeLa PEG-Prom luciferase reporter, luminescence, overnight;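 active = inhibition of at least 50% at 20 µM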
# TROY NFkB inh: blocks TROY-dependent signaling in reporter cells; Q293 LMP1-TROYcd NF-kB luciferase reporter, 4 h; inhibition, % at 10 µM; 0.98% of 360,000 active;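 active = compounds whose plate-normalised and pattern-corrected inhibition of the luciferase reporter signal at the single screening dose is 50% or more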
# TWEAK-Fn14 inh: inhibitors of TWEAK-Fn14 interaction signaling; TWEAK-stimulated Fn14 reporter cells, luciferase luminescence, 8 h; inhibition, % at 10 µM; 2% of 360,000 active; in the data active = inhibition above about 50%
# MITF TRPM1 inh: inhibitors of MITF-driven TRPM1 promoter in melanoma cells; 0.83% of 330,000 active; inhibition, % at 12.5 µM; SK-MEL-5 TRPM1 promoter luciferase, 24 h; AID 488899;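 active = mean inhibition across replicates of 60% or more, whatever share of single replicates reaches that level; inconclusive = some that reach 60%, reason not given; inactive = mean inhibition across replicates below 60%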
# * marks the source's active call; other numbers are inactive results; ? = inconclusive; . = no result shown.
SMILES,LMP1 NFkB inh,Shn3 inh set2,Peg3 prom inh,TROY NFkB inh,TWEAK-Fn14 inh,MITF TRPM1 inh
CCOc1cc(/C=C2\CCC/C(=C\c3cc(Cl)c(O)c(OCC)c3)C2=O)cc(Cl)c1O,-37.3,69.6,80.8*,61.5*,76.6*,71.6*
N=C1S/C(=C\c2ccccc2)C(=O)N1c1ccc(F)cc1,66.6*,-25.4,7.8,-3.1,-24.1,-10.6
CCCCn1c(N)c(N(CCOC)C(=O)CCCn2c(=O)oc3ccccc32)c(=O)[nH]c1=O,-9.2,-3.5,9.9,29.6,5.9,6.3
C=C1C(=O)O[C@@]23[C@H]1CC[C@@H](C)[C@@H]2CC[C@@]1(C)O[C@@H]31,8.0,-19.3,-102.2,3.6,48.3,84.8*
O=C(CCCc1ccccc1)c1ccc2c(c1)OCCO2,61.2*,52.1,87.2*,88.5*,102.1*,77.4*
Cc1cc(Cl)ccc1NC(=O)C1COc2ccccc2O1 (centres undefined),-9.4,-21.9,-99.4,-55.1,-24.7,-25.6
CCCc1cc(=O)oc2cc(C)cc(OCC(=O)NCc3ccncc3)c12,-19.6,12.4,18.3,-16.3,-16.7,5.2
O=[N+]([O-])c1cc(S(=O)(=O)NCCN2CCOCC2)ccc1Sc1nnnn1-c1ccccc1,-11.5,8.3,42.5,21.6,89.2*,78.7*
O=C(CN1CCC(n2nnc3cc(F)ccc32)CC1)NC1CC1,3.4,-7.7,5.4,1.8,1.5,8.7
Cc1nc2cc(NC(=O)c3ccc(Cl)cc3)ccc2n1C,17.9,-60.8,-163.1,-1.7,50.2*,-10.7
COc1cc(/C=N/n2cnnc2)ccc1OC(=O)c1cccnc1,-4.4,1.8,17.2,41.9,4.2,-1.4
CC(C)(C)C1CCC(=NOC(=O)c2ccc(F)cc2)CC1 (centres undefined),1.4,-0.7,1.3,0.9,-41.8,2.2
CCCOP(=O)(OCCC)C(NC(=O)C(C)(C)C)c1ccccc1 (centres undefined),-8.0,14.3,10.6,9.3,-3.5,14.6
O=C(COc1cc2oc(=O)cc(-c3ccccc3)c2cc1Cl)NCc1ccccn1,-4.2,-12.8,11.9,-47.5,-29.4,-11.5
CN(C)CCN(C(=O)c1ccc(S(=O)(=O)N(C)c2ccccc2)cc1)c1nc2cc3c(cc2s1)OCCO3,-14.5,-51.7,-133.4,-64.5,-18.4,-46.3
Cc1cc(C)cc(C(=O)NCC(=O)OCN2C(=O)c3ccccc3C2=O)c1,-5.2,-6.7,51.6*,14.7,4.6,1.0
O=C(O)CCN1C(=O)C(=C2CCCCCC2)SC1=S,-2.8,-7.9,-5.6,-8.3,6.6,2.5
CCOC(=O)c1c(C)[nH]c(C(=O)COC(=O)[C@H](C)N2C(=O)C3CCCCC3C2=O)c1C (some centres undefined),-3.0,92.7*,5.3,19.2,21.1,17.4
COc1ccc(CCNC(=O)CCN2C(=O)c3cccc4cccc(c34)C2=O)cc1OC,1.0,16.0,-3.3,19.2,-10.4,-5.4
CC(C)(C)N(NC(=O)Nc1ccc(Cl)c(Cl)c1)C(=O)c1ccccc1,8.8,23.5,61.0*,.,26.3,2.5
O=C(CCl)c1ccc(Cc2ncc(C(F)(F)F)cc2Cl)s1,5.6,24.5,60.9*,11.0,-20.0,22.2
CCOC(=O)COc1ccc(Br)cc1/C=C/c1[nH]c(=O)[nH]c(=O)c1[N+](=O)[O-],-1.4,2.4,-4.9,23.9,62.0*,-3.3
Cc1onc(-c2ccccc2)c1C(=O)N/N=C/c1ccco1,-3.0,2.4,8.7,-3.3,2.4,-2.8
C=CCc1c(OC)ccc2c1c(S(=O)(=O)c1ccc(C)cc1)cn2COC,-3.7,16.2,17.5,8.4,2.5,27.1
CC(C)c1ccc(-n2nc3ccc(N)cc3n2)cc1,-29.6,28.4,-216.4,5.0,50.8*,16.5
SMILES,LMP1 NFkB inh,Shn3 inh set2,Peg3 prom inh,TROY NFkB inh,TWEAK-Fn14 inh,MITF TRPM1 inh
CN(C)C(=O)c1nc2ccccc2s1,-10.7,-49.4,-101.0,20.8,17.5,-24.7
CCN1/C(=C/C(C)=C/c2sc3ccccc3[n+]2CC)Sc2ccccc21,-10.4,88.3*,104.0*,33.4,82.4*,103.2*
COc1ccccc1NS(=O)(=O)c1ccc2oc(SCc3ccc(F)cc3)nc2c1,2.3,6.4,12.8,23.7,27.6,4.4
Cc1nc(C)c(C(=O)OC(C)C(=O)Nc2ccc(F)cc2)s1 (centres undefined),0.6,74.6,7.6,20.7,4.1,3.3
CC(NC(=O)OC(C)(C)C)C(=O)Oc1cc2oc(=O)cc(-c3ccccc3)c2cc1Cl (centres undefined),-18.6,10.0,-6.6,46.1,71.3*,-1.3
CC1CCCN(CCCNC(=O)c2cc3c(Cl)nc4ccccc4c3s2)C1 (centres undefined),-11.1,13.1,91.9*,-48.8,-102.7,-6.3
COc1ccc(-n2c(SCC(=O)Nc3ccc4c(c3)OCO4)nc3c(c2=O)SCC3)cc1,76.0*,-3.9,14.7,-25.6,-4.8,2.5
O=C(Nc1ccc(F)c(Cl)c1)c1cc(C2CCCCN2C(=O)c2ccc(Cl)cc2)on1 (centres undefined),.,9.5,15.9,7.9,14.0,.
C#CCOCCOCCOCCNc1nc(N2CCN(C(=O)[C@H](CCC(=O)O)n3cc(CN)nn3)CC2)nc(N2CCN(C(=O)[C@H](CCCN=C(N)N)n3cc(C(N)[C@@H](C)CC)nn3)CC2)n1 (some centres undefined),-2.1,-3.5,-15.5,-4.2,3.3,1.7
N#CC1C=Cc2c(ccc3ccccc23)N1C(=O)c1ccccc1 (centres undefined),32.1,50.2,-140.3,-11.7,54.1*,65.2*
O=C(CSc1nccc(=O)[nH]1)NC1CCCCCC1,-3.0,6.0,-1.4,2.0,-28.5,2.3
COc1ccc(S(=O)(=O)Nc2ccc3c(c2)C(=O)N([C@H](C)CO)C[C@H](C)[C@@H](CN(C)S(=O)(=O)c2ccc(F)cc2)O3)cc1,5.3,-16.2,-11.9,8.2,4.7,-0.7
COc1ccc2[nH]cc(CCNC(=O)c3ccccc3Cl)c2c1,-7.6,-8.8,-6.1,-8.3,-2.1,2.4
Cn1c(=O)c([N+](=O)[O-])c(-n2ccnc2)c2ccccc21,-0.8,-17.9,54.6*,-1.7,21.8,89.5*
CCCCc1nc2cc(C(=O)N3CCN(c4nc(C)cnc4C)CC3)ccc2o1,20.1,-47.0,-233.1,-24.8,2.0,-79.5
CN(C)CCNS(=O)(=O)c1ccc(N2CCN(c3ccc(F)cc3)CC2)c([N+](=O)[O-])c1,-8.1,51.9,62.7*,8.5,4.8,8.0
Cc1nc(C)c(-c2csc(Nc3ccc(Cl)cn3)n2)s1,3.0,-5.1,-189.8,7.7,56.7*,.
Cc1cccc2c1-c1sc(C(=O)NCCCN3CCC(C)CC3)cc1CO2,-17.1,-13.1,74.7*,-58.2,-17.5,1.5
Cc1ccc(/C=C/C(=O)NCCc2ccccc2)o1,-86.1,-35.9,-189.6,1.0,66.9*,-58.0
COc1ccc(N2C(=O)c3ccccc3NC2(C)C)cc1,41.8*,-29.2,-101.5,-66.1,-12.2,-52.7
O=C(CNC(=O)N1CC(=O)Nc2ccccc21)Nc1cccc(F)c1,0.5,-3.1,2.3,-1.3,-3.7,0.6
O=C(NCCN1C(=O)S/C(=C\c2ccc(Cl)c([N+](=O)[O-])c2)C1=O)C1=COCCO1,2.0,6.2,93.2*,56.6*,63.6*,28.9
COc1ccc(C)cc1N1CC(C(=O)Nc2cccc(C(=O)NC3CC3)c2)CC1=O (centres undefined),2.7,-11.2,-2.8,9.7,-32.4,.
C=C1CCC[C@]2(C)C[C@H]3OC(=O)C(CN4CCCCC4CO)[C@H]3CC12 (some centres undefined),90.6*,-27.3,61.7*,25.1,50.9*,78.8*

# Bioassay records as filed in PubChem BioAssay.
